Screens as filed in PubChem.
The entries come from a sample that favours hits as a whole.
ST2 inh – inhibitors of human ST2 (IL1RL1) binding to IL-33, primary screen, biochemical, AlphaLISA. Interleukin-1 receptor-like 1 (Homo sapiens), Q01638. AlphaLISA ST2-Fc/biotin-IL-33 interaction, 1 h. inhibition, % for hits at 17 µM. 78,000 tested, 2.3% active. AID 1259354, 2018; in the data active = inhibition above about 30%
Target sequence (Q01638 whole entry, looked up): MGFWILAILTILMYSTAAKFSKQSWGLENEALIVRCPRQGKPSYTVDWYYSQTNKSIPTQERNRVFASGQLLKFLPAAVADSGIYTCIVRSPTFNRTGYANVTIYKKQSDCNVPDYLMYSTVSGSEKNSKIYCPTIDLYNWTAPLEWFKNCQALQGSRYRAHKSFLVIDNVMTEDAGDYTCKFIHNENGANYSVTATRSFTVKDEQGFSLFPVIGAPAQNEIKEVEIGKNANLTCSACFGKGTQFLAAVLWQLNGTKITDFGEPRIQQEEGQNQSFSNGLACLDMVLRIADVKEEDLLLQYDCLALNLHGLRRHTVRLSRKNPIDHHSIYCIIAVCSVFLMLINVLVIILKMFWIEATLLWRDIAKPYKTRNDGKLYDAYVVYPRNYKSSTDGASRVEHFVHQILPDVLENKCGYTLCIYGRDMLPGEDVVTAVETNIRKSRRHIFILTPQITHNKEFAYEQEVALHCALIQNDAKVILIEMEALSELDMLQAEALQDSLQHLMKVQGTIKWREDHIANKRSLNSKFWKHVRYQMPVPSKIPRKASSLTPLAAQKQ
The depositor's hits bear a star; i = inactive.

SMILES | ST2 inh
C1=C(c2ccccc2)Nc2nnnn2C1c1ccccc1 (stereo not given) | i
Cc1ccc(-c2csc(NC(=O)c3ccc(S(=O)(=O)N4CCc5ccccc54)cc3)n2)o1 | 39%*
COc1ccccc1C(=O)C1CCCN(C(=O)Cc2cc(OC)c(OC)c(OC)c2)C1 (stereo not given) | i
Oc1c(C=NCc2ccc(F)cc2)[nH]c2ccc(Br)c(Cl)c12 | 39%*
Cc1csc(NC(=O)c2ccc(NC(=O)CCS(=O)(=O)c3cccs3)cc2)n1 | i
O=C(NCc1cnn2ccccc12)NC1CCCC1 | i
Cc1cccc(OCCCN2CCCC2)c1 | i
CCCOc1ccc(C2Oc3ccc(Br)cc3C=C2[N+](=O)[O-])cc1OC (stereo not given) | 44%*
O=[N+]([O-])c1cccc(Nc2ccccc2)c1 | 33%*
COc1ccc(OC)c(-c2nc(Cn3nc(C)nc3C)c(C)o2)c1 | i
CCOc1ccc(/C=C2\N=C(c3cc([N+](=O)[O-])cc([N+](=O)[O-])c3)OC2=O)cc1 | 40%*
CC1=C(C(N)=O)C(c2ccccc2)n2nc(SCc3ccccc3)nc2N1 (stereo not given) | i
COC(=O)c1sc(NC(=O)CCC(=O)O)nc1C | i
N=C1S/C(=C/c2ccc(-c3ccccc3C(=O)O)o2)C(=O)N1c1nccs1 | i
CCOc1ccccc1N1CCN(Cc2ccc(OC)cc2OC)CC1 | i
CCOc1ccc(/C=C2\N=C(c3ccc([N+](=O)[O-])cc3)OC2=O)cc1 | i
CCCCOC(=O)C1=C(C)Nc2nnnn2C1c1ccccc1OC (stereo not given) | i
N#Cc1cc([N+](=O)[O-])cnc1NCCO | i
CCC(=O)N1CCc2cc(Br)cc(S(=O)(=O)NCCCOC)c21 | i
Cc1cc2nc(Cc3cccc(F)c3)c(=O)n(C)c2cc1C | i
O=[N+]([O-])C=C(c1ccccc1)c1ccccc1 | 39%*
CCOc1ccc(S(=O)(=O)N=C2C=C(Nc3ccc(O)cc3)C(=O)c3ccccc32)cc1 | 84%*
NC(=O)Cc1c[nH]c2cccc(O)c12 | 101%*
CN(C)C[C@H]1O[C@@H](CO)[C@@H](O)[C@H]1N1CCN(c2ccccn2)CC1 | i
Cc1ccnc(NC(=O)C2CCN(S(=O)(=O)c3cc4c(cc3C)NC(=O)CO4)CC2)c1 | i
SMILES | ST2 inh
CCn1nc(C(=O)N2CCN(c3ccccc3)CC2)c2c1CCN(C(=O)Cc1cscn1)C2 | i
CCCCc1ccc(NC(=O)C2Cc3ccccc3C(=O)O2)cc1 (stereo not given) | i
COc1ccc(-c2nc(C(N)=O)c3c(n2)n(-c2ccc(F)cc2)c(=O)n3C)cc1OC | i
O=C(NC1CC(=O)N(c2ccccc2)C1)c1ccc(Br)o1 (stereo not given) | i
CNCC1OCCc2ccccc21 (stereo not given) | i
CC1=C(C(=O)Nc2ccc(C)cn2)C(c2cccnc2)C2=C(CC(C)(C)CC2=O)N1 (stereo not given) | i
O=C(c1ccccc1)c1cc(Br)ccc1O | i
Cc1cc2ccccc2c(=O)n1CC(=O)NCC(=O)Nc1nc2ccccc2s1 | i
O=C1C[C@H](Sc2nc3c(c(C(F)(F)F)n2)CCCC3)[C@H]2CO[C@@H]1O2 | i
Cn1c(SCC(=O)N2CCCCC2)nc(O)cc1=O | i
C=CCN(C)C(=O)C[C@@H]1O[C@H](CNC(=O)c2ccccc2)[C@@H](O)[C@H]1O | i
CCCn1cnc2c(cnn2-c2ccc(F)cc2)c1=O | i
Cc1cc2ccccc2c(=O)n1Cc1ccccc1 | i
Cc1cc(Br)cc2c1N(C)C(=O)/C2=C1\SC(=Nc2ccc(F)cc2)NC1=O | 33%*
Cc1nn(-c2ccccc2)c2c1C(c1cccc([N+](=O)[O-])c1)C(C#N)=C(N)O2 (stereo not given) | i
O=C(CSc1nc2ccccc2s1)Nc1nc2ccc([N+](=O)[O-])cc2s1 | i
COc1cccc(OC)c1C(=O)N1CCN=C1SCc1ccccc1F | i
O=[N+]([O-])c1ccc(-c2nc3ccccc3o2)cc1 | i
O=C(Nc1nc(-c2ccccc2)cs1)c1ccccc1 | i
COc1ccc(NC2(C(=O)N3[C@@H]4CC[C@H]3CNC(=O)C4)CCCC2)cc1 | i
N#CC1(S(=O)(=O)c2ccc(Cl)cc2)CC1 | i
Cn1c(=O)c2c(nc(NCc3cccnc3)n2Cc2cccc3ccccc23)n(C)c1=O | 30%*
Cc1ccc(N=Cc2nc(-c3ccccc3)oc2O)cc1Cl | i
COc1ccccc1NC(=O)C1=C(C)Nc2ncnn2C1c1ccc(Br)cc1 (stereo not given) | i
CCOc1cc(C=C2C(=O)c3ccccc3C2=O)ccc1OC(C)C(=O)O (stereo not given) | i
SMILES | ST2 inh
COc1ccc(-c2nc(S(=O)(=O)c3ccc(Cl)cc3)c(NCc3ccco3)o2)cc1 | i
N#C/C(=C\c1cc2c(cc1Br)OCO2)c1nc2ccccc2[nH]1 | i
OC(COc1ccc(C2C=CCC2)cc1)CN1CCCCC1 (stereo not given) | 52%*
COc1ccc2nc(N=C(N)NC(=O)Cc3ccc(Cl)cc3)nc(C)c2c1 | 35%*
COc1ccc2cc(C(=O)NC(C)=O)c(=Nc3cccc(F)c3)oc2c1 | i
O=C1CC(c2ccccc2)=Nc2ccccc2N1 | i
CCC(NC(=O)c1ccc(CO)o1)c1nc(C)c(C)s1 (stereo not given) | i
COc1ccc(NC(=O)CN(c2cccc(C)c2)S(C)(=O)=O)cc1Cl | i
O=C(c1ccc2c(c1)C1C=CCC1C(c1ccc(Cl)cc1)N2)N1CCOCC1 (stereo not given) | 63%*
O=C(CCn1ccccc1=O)Nc1cnc2n1CCCC2 | i
COC(=O)c1c(NC(=O)C(C)(C)C)sc2c1CCC(C)C2 (stereo not given) | i
CN(C)c1ccc(/C=C(\C#N)c2nc(-c3ccc(Br)cc3)cs2)cc1 | 53%*
CCn1cc(CNCc2cn(-c3ccc(F)cc3)nc2-c2ccccc2Cl)cn1 | i
COc1ccc(O)c(C=Nc2c(C)n(C)n(-c3ccccc3)c2=O)c1 | i
COc1ccc(NC2=NC(C)(C)Cc3cc(OC)c(OC)cc32)cc1 | i
CCC(C(=O)Nc1ccccc1NC(C)=O)c1ccccc1 (stereo not given) | i
CSc1ccc(NC(=O)c2sc3nc(-c4ccc(F)cc4)ccc3c2N)cc1 | 44%*
O=C1C2=C(Nc3[nH]n(-c4ccccc4)c(=O)c3C2c2ccc([N+](=O)[O-])cc2)c2ccccc21 (stereo not given) | 47%*
COc1ccc(NC2CCCN(Cc3noc(C4CC4)n3)C2)cc1OC (stereo not given) | i
CC#CCN(Cc1ccco1)C(=O)c1cc(C)c(C)c(S(N)(=O)=O)c1 | i
O=c1cc(CO)oc(C(Nc2nccs2)c2ccc(F)cc2)c1O (stereo not given) | i
O=S(=O)(NCC(c1cccnc1)N1CCN(c2ccccc2F)CC1)c1ccccc1 (stereo not given) | i
C=CCNc1ccccc1C(=O)N1CCC[C@@H]1C(N)=O | i
COc1ccc(-n2ccnc2CN2CCC(C(=O)N3CCCC3)CC2)cc1 | i
Cc1ccc(/C=C2/SC(=Nc3ccccc3)NC2=O)c(C)c1 | 35%*
COc1ccc(CC2(CCC(=O)N3CCCC(C(=O)c4ccccc4)C3)CCC(=O)N2)cc1OC (stereo not given) | i
CC(=O)NC(C(N)=O)C(SCc1ccccc1)c1c[nH]c2ccccc12 (stereo not given) | i
